Data on six sequences can be found in article PMC11006913.

Common to all, as to assay: PBM; 200 nM protein, PBS
Holding throughout (details): dsDNA, one strand shown

For test [1], the target named is T1, SIX6 (Homo sapiens, UniProt O95475 114-200, L167I).
T1 sequence: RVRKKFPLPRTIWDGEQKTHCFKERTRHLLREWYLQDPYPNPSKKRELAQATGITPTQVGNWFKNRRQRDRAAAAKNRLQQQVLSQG

Test [2] has as its target T2, SIX6 (Homo sapiens, UniProt O95475 114-200, L143V).
T2 sequence: T1 sequence with L30V, I54L

Test [3] deals with T3, SIX6 (Homo sapiens, UniProt O95475 114-200, H141N).
T3 sequence: T1 sequence with H28N, I54L

The target of test [4] is T4, SIX6 (Homo sapiens, UniProt O95475 114-200, T165P).
T4 sequence: T1 sequence with T52P, I54L

Test [5] concerns the target T5, SIX6 (Homo sapiens, UniProt O95475 114-200, L167M).
T5 sequence: T1 sequence with I54M

Test [6] addresses T6, SIX6 (Homo sapiens, UniProt O95475 114-200, L143M).
T6 sequence: T1 sequence with L30M, I54L

Test [7] has as its target T7, SIX6 (Homo sapiens, UniProt O95475 114-200, L143I).
T7 sequence: T1 sequence with L30I, I54L

The target of test [8] is T8, SIX6 (Homo sapiens, UniProt O95475 114-200, T165G).
T8 sequence: T1 sequence with T52G, I54L

In test [9] the target is T9, SIX6 (Homo sapiens, UniProt O95475 114-200, T139Q).
T9 sequence: T1 sequence with T26Q, I54L

Test [10] has as its target T10, SIX6 (Homo sapiens, UniProt O95475 114-200, T165A).
T10 sequence: T1 sequence with T52A, I54L

Test [11] concerns the target T11, SIX6 (Homo sapiens, UniProt O95475 114-200, L167V).
T11 sequence: T1 sequence with I54V

Test [12] deals with T12, SIX6 (Homo sapiens, UniProt O95475 114-200).
T12 sequence: T1 sequence with I54L

The target of test [13] is T13, SIX6 (Homo sapiens, UniProt O95475 114-200, T165I).
T13 sequence: T1 sequence with T52I, I54L

Changes are numbered by the printed parent chain.

Take CGTATCAA: the binding signal with SIX6 [1] was 11.1 upbm affinity estimate (log intensity, higher = more binding, comparable within an allelic series); in the test with SIX6 [2], 10.2 upbm affinity estimate (log intensity, higher = more binding, comparable within an allelic series); with SIX6 [3], 11.2 upbm affinity estimate (log intensity, higher = more binding, comparable within an allelic series); in the test with SIX6 [4], 9.64 upbm affinity estimate (log intensity, higher = more binding, comparable within an allelic series); in the test with SIX6 [5], 10.6 upbm affinity estimate (log intensity, higher = more binding, comparable within an allelic series); with SIX6 [6], 11.1 upbm affinity estimate (log intensity, higher = more binding, comparable within an allelic series). Moreover, the binding signal is 10.3 upbm affinity estimate (log intensity, higher = more binding, comparable within an allelic series) with SIX6 [7]; 11.1 upbm affinity estimate (log intensity, higher = more binding, comparable within an allelic series) with SIX6 [8]; 11 upbm affinity estimate (log intensity, higher = more binding, comparable within an allelic series) with SIX6 [9]; 11.1 upbm affinity estimate (log intensity, higher = more binding, comparable within an allelic series) with SIX6 [10]; 10.9 upbm affinity estimate (log intensity, higher = more binding, comparable within an allelic series) in the test with SIX6 [11]; 10.9 upbm affinity estimate (log intensity, higher = more binding, comparable within an allelic series) with SIX6 [12]. For the same sequence, in the test with SIX6 [13], the binding signal is 11 upbm affinity estimate (log intensity, higher = more binding, comparable within an allelic series).
AGGGCCCG: the binding signal with SIX6 [1] was 8.98 upbm affinity estimate (log intensity, higher = more binding, comparable within an allelic series); in the test with SIX6 [2], 8.79 upbm affinity estimate (log intensity, higher = more binding, comparable within an allelic series); in the test with SIX6 [3], 8.98 upbm affinity estimate (log intensity, higher = more binding, comparable within an allelic series); in the test with SIX6 [4], 8.84 upbm affinity estimate (log intensity, higher = more binding, comparable within an allelic series); in the test with SIX6 [5] it was 8.98 upbm affinity estimate (log intensity, higher = more binding, comparable within an allelic series); with SIX6 [6], 8.93 upbm affinity estimate (log intensity, higher = more binding, comparable within an allelic series). Further, the binding signal in the test with SIX6 [7] is 8.9 upbm affinity estimate (log intensity, higher = more binding, comparable within an allelic series); with SIX6 [8] it was 8.99 upbm affinity estimate (log intensity, higher = more binding, comparable within an allelic series); with SIX6 [9] it was 9.07 upbm affinity estimate (log intensity, higher = more binding, comparable within an allelic series); in the test with SIX6 [10], 8.92 upbm affinity estimate (log intensity, higher = more binding, comparable within an allelic series); with SIX6 [11] it was 8.93 upbm affinity estimate (log intensity, higher = more binding, comparable within an allelic series); in the test with SIX6 [12] it was 8.95 upbm affinity estimate (log intensity, higher = more binding, comparable within an allelic series). In the test with SIX6 [13], the binding signal was 8.9 upbm affinity estimate (log intensity, higher = more binding, comparable within an allelic series).
Turning to CGGCCTTC, the binding signal is 8.62 upbm affinity estimate (log intensity, higher = more binding, comparable within an allelic series) in the test with SIX6 [1]; 8.87 upbm affinity estimate (log intensity, higher = more binding, comparable within an allelic series) with SIX6 [2]; 8.82 upbm affinity estimate (log intensity, higher = more binding, comparable within an allelic series) with SIX6 [3]; 9 upbm affinity estimate (log intensity, higher = more binding, comparable within an allelic series) with SIX6 [4]; 8.83 upbm affinity estimate (log intensity, higher = more binding, comparable within an allelic series) with SIX6 [5]; 8.77 upbm affinity estimate (log intensity, higher = more binding, comparable within an allelic series) with SIX6 [6]. The binding signal with SIX6 [7] was 8.94 upbm affinity estimate (log intensity, higher = more binding, comparable within an allelic series); with SIX6 [8] it was 8.84 upbm affinity estimate (log intensity, higher = more binding, comparable within an allelic series); with SIX6 [9], 8.59 upbm affinity estimate (log intensity, higher = more binding, comparable within an allelic series); with SIX6 [10] it was 8.81 upbm affinity estimate (log intensity, higher = more binding, comparable within an allelic series); with SIX6 [11], 8.94 upbm affinity estimate (log intensity, higher = more binding, comparable within an allelic series); with SIX6 [12], 8.77 upbm affinity estimate (log intensity, higher = more binding, comparable within an allelic series). Besides, the binding signal with SIX6 [13] is 8.7 upbm affinity estimate (log intensity, higher = more binding, comparable within an allelic series).
As for AGGCGCCC, the binding signal is 8.71 upbm affinity estimate (log intensity, higher = more binding, comparable within an allelic series) with SIX6 [1]; 8.6 upbm affinity estimate (log intensity, higher = more binding, comparable within an allelic series) with SIX6 [2]; 8.7 upbm affinity estimate (log intensity, higher = more binding, comparable within an allelic series) in the test with SIX6 [3]; 8.77 upbm affinity estimate (log intensity, higher = more binding, comparable within an allelic series) with SIX6 [4]; 8.76 upbm affinity estimate (log intensity, higher = more binding, comparable within an allelic series) with SIX6 [5]; 8.63 upbm affinity estimate (log intensity, higher = more binding, comparable within an allelic series) with SIX6 [6]. In addition, the binding signal with SIX6 [7] was 8.66 upbm affinity estimate (log intensity, higher = more binding, comparable within an allelic series); in the test with SIX6 [8], 8.66 upbm affinity estimate (log intensity, higher = more binding, comparable within an allelic series); with SIX6 [9], 8.66 upbm affinity estimate (log intensity, higher = more binding, comparable within an allelic series); in the test with SIX6 [10], 8.69 upbm affinity estimate (log intensity, higher = more binding, comparable within an allelic series); in the test with SIX6 [11] it was 8.65 upbm affinity estimate (log intensity, higher = more binding, comparable within an allelic series); with SIX6 [12] it was 8.6 upbm affinity estimate (log intensity, higher = more binding, comparable within an allelic series). The binding signal with SIX6 [13] was 8.7 upbm affinity estimate (log intensity, higher = more binding, comparable within an allelic series).
As to CGATACCA, the binding signal with SIX6 [1] is 10.8 upbm affinity estimate (log intensity, higher = more binding, comparable within an allelic series); in the test with SIX6 [2] it was 10 upbm affinity estimate (log intensity, higher = more binding, comparable within an allelic series); with SIX6 [3], 10.8 upbm affinity estimate (log intensity, higher = more binding, comparable within an allelic series); with SIX6 [4], 9.44 upbm affinity estimate (log intensity, higher = more binding, comparable within an allelic series); in the test with SIX6 [5], 10.3 upbm affinity estimate (log intensity, higher = more binding, comparable within an allelic series); in the test with SIX6 [6] it was 10.7 upbm affinity estimate (log intensity, higher = more binding, comparable within an allelic series). Also, the binding signal in the test with SIX6 [7] was 10.1 upbm affinity estimate (log intensity, higher = more binding, comparable within an allelic series); with SIX6 [8], 11 upbm affinity estimate (log intensity, higher = more binding, comparable within an allelic series); in the test with SIX6 [9], 11.1 upbm affinity estimate (log intensity, higher = more binding, comparable within an allelic series); in the test with SIX6 [10], 10.8 upbm affinity estimate (log intensity, higher = more binding, comparable within an allelic series); in the test with SIX6 [11], 10.6 upbm affinity estimate (log intensity, higher = more binding, comparable within an allelic series); with SIX6 [12], 10.8 upbm affinity estimate (log intensity, higher = more binding, comparable within an allelic series). Also, the binding signal in the test with SIX6 [13] is 10.6 upbm affinity estimate (log intensity, higher = more binding, comparable within an allelic series).
Turning to GCGCTGCC, the binding signal in the test with SIX6 [1] was 8.75 upbm affinity estimate (log intensity, higher = more binding, comparable within an allelic series); in the test with SIX6 [2], 8.74 upbm affinity estimate (log intensity, higher = more binding, comparable within an allelic series); in the test with SIX6 [3] it was 8.81 upbm affinity estimate (log intensity, higher = more binding, comparable within an allelic series); in the test with SIX6 [4] it was 8.85 upbm affinity estimate (log intensity, higher = more binding, comparable within an allelic series); with SIX6 [5] it was 8.8 upbm affinity estimate (log intensity, higher = more binding, comparable within an allelic series); with SIX6 [6], 8.76 upbm affinity estimate (log intensity, higher = more binding, comparable within an allelic series). The binding signal with SIX6 [7] is 8.77 upbm affinity estimate (log intensity, higher = more binding, comparable within an allelic series); with SIX6 [8], 8.82 upbm affinity estimate (log intensity, higher = more binding, comparable within an allelic series); with SIX6 [9] it was 8.75 upbm affinity estimate (log intensity, higher = more binding, comparable within an allelic series); with SIX6 [10], 8.8 upbm affinity estimate (log intensity, higher = more binding, comparable within an allelic series); in the test with SIX6 [11], 8.69 upbm affinity estimate (log intensity, higher = more binding, comparable within an allelic series); in the test with SIX6 [12] it was 8.71 upbm affinity estimate (log intensity, higher = more binding, comparable within an allelic series). For the same sequence, the binding signal with SIX6 [13] is 8.78 upbm affinity estimate (log intensity, higher = more binding, comparable within an allelic series).
